Potency and affinity values are given separately. Calls of active or inactive are those of the source. Where a call stands in place of a potency, no number is given. How the calls were made is not given here.

The experiment can be described thus: HepG2 cell cytotoxicity, cytotoxicity control, set 4 (AID 504910). To be noted: series mostly up to 50 µM.
Take `CO[C@H]1/C=C/O[C@@]2(C)Oc3c(C)c(O)c4c(O)c(c(C=NN5CCN(C)CC5)c(O)c4c3C2=O)NC(=O)/C(C)=C\C=C\[C@H](C)[C@H](O)[C@@H](C)[C@@H](O)[C@@H](C)[C@H](OC(C)=O)[C@@H]1C`: the outcome was inactive. For `COc1cccc(NC(=O)CSc2nc3ccccc3c(=O)[nH]2)c1` the value was “inactive”; for `CC[N+](C)(CC)CCCCOc1ccc2c(c1)C(=O)c1cc(OCCCC[N+](C)(CC)CC)ccc1-2`, “inactive”. As for `NNC(=O)c1ccncc1`, the molecule was called inactive.

For the molecule `O=c1[nH]c(=S)[nH]c2ccccc12`, the molecule was called inactive. For the molecule `COc1ccc(NC(=O)CSc2nc3ccccc3c(=O)[nH]2)cc1`, the call was inactive.

`Cn1c(SCC(=O)NC2CCCCC2)nc2ccccc2c1=O`: the outcome was inactive. For `COC(=O)C(Nc1nc(SCC(=O)NC2CCCCC2)nc2ccccc12)c1ccccc1` (stereo unspecified), the call was inactive.

For `CC1CCN(C(=O)CSc2nc3ccccc3c(=O)[nH]2)CC1`, the result was inactive. For `Cc1cc(=O)[nH]c(SCC(=O)NC2CCCCC2)n1` the value was “inactive”; for `CC(Sc1nc2ccccc2c(=O)[nH]1)C(=O)NC1CCCCC1` (stereo unspecified), “inactive”; for `CCCc1cc(C(N)=S)ccn1`, “inactive”. Turning to `Cc1ccc(NC(=O)CSc2nc3ccccc3c(=O)[nH]2)cc1Cl`, the result was inactive. Take `CC(C)CCNC(=O)CSc1nc2c(c(=O)[nH]1)CCC2`: the outcome was inactive.

As to `Cc1cc(=O)[nH]c(=S)[nH]1`, the result was inactive. `CCSc1nc2ccccc2c(=O)[nH]1`: the call was inactive. With `CCSc1nc(C)c(C)c(=O)[nH]1`, the call was inactive. Turning to `CC1CCN(C(=O)C2CCN(c3nnc(-n4cccc4)s3)CC2)CC1`, the molecule was called inactive. For the molecule `Cc1c[nH]c(=S)[nH]c1=O`, the call was inactive.

In the case of `Cc1[nH]c(=S)[nH]c(=O)c1C`, the molecule was called inactive. Consider `O=C(CSc1ncccn1)NC1CCCCC1`, for which the outcome was inactive. Take `O=C(CSc1nc2ccccc2c(=O)[nH]1)NC1CCCC1`: the molecule was classed as inactive.

As for `Cc1cccc(/C=C/C(=O)c2ccc([N+](=O)[O-])o2)c1`, the call was inactive. Regarding `O=C(CSc1nc2ccccc2c(=O)[nH]1)N1CCOCC1`, the molecule was called inactive.

Consider `O=C(CSc1nc2ccccc2c(=O)[nH]1)NC1CCCCC1`, for which the outcome was inactive. For the molecule `NC[C@H]1O[C@H](O[C@H]2[C@H](O)[C@@H](O[C@H]3O[C@H](CO)[C@@H](O)[C@H](N)[C@H]3O)[C@H](N)C[C@@H]2N)[C@H](O)[C@@H](O)[C@@H]1O`, the molecule was called inactive. For `CC(C)CCNC(=O)CSc1nc2ccccc2c(=O)[nH]1`, the outcome was inactive.

With `CC(C)NC(=O)CSc1nc2ccccc2c(=O)[nH]1`, the molecule was called inactive. Regarding `CCC(Sc1nc2ccccc2c(=O)[nH]1)C(=O)Nc1cccc(OC)c1` (stereo unspecified), the result was inactive. For the molecule `O=C(CSc1nc2c(c(=O)[nH]1)CCC2)NC1CCCCC1`, the call was inactive.

In the case of `CCOC1OC(=O)C(Cl)=C1Nc1ccccc1C` (stereo unspecified), the outcome was inactive.

The record behind these values is PubChem BioAssay AID504910 (Southern Research Specialized Biocontainment Screening …, 2011).
